# RecA intein inh: inhibitors of M. tuberculosis RecA intein splicing; P9WHJ3; 290,000 compounds, 0.75% hits; AID 2221; cell-free RecA intein splicing, fluorescence; inhibition, % (test concentration not listed); in the data active = inhibition above about 30%;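 also: 0% = vehicle wells and 100% = reference inhibitor control wells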
# Target sequence (P9WHJ3 whole entry, looked up): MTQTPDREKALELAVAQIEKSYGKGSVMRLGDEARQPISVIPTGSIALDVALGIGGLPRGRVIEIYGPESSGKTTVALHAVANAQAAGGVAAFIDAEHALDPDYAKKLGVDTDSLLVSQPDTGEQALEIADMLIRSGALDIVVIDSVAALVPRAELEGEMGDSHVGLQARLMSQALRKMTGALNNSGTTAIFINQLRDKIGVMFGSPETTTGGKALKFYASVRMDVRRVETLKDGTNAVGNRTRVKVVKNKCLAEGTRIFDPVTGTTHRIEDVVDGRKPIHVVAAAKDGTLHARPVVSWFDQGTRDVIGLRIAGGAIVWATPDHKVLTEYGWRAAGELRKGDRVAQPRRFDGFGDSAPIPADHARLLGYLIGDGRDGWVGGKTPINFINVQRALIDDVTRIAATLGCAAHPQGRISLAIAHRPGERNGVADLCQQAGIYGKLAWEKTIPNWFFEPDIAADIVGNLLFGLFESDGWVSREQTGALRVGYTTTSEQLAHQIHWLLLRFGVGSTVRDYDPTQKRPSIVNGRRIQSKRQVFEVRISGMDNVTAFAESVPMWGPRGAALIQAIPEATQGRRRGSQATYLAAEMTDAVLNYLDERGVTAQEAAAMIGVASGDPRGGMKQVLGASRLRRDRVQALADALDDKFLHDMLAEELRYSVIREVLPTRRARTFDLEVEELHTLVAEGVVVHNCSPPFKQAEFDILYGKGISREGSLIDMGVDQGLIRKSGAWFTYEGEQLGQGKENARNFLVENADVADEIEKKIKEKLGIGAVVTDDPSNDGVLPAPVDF
# CCHFV vOTU inh: CCHFV vOTU protease inhibition. Pep-AMC fluorescence. inhibition, % at 11.5 µM. 370,000 compounds, 0.55% hits. AID 651958; also: 0% = vehicle wells with enzyme and 100% = no enzyme wells
# Mtb betalactam: beta-lactam sensitization of Mtb H37Rv; M. tuberculosis H37Rv growth with meropenem, percent inhibition; inhibition, % at 25 µM; 330,000 compounds, 0.27% hits; AID 434955; call rule not given here;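 also: growth measured after seven days incubation then overnight dye step; 0% = bacteria only wells and 100% = bacteria with antibiotic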
# GDH-TPI counter-1: GDH-TPI coupled enzyme inhibition counter-screen | GDH-TPI coupled enzyme counterscreen, NADH absorbance | inhibition, % at 4.8 µM | 360,000 compounds, 1.2% hits | AID 588335;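 also: 0% = DMSO wells and 100% = wells lacking the enzyme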
# FBA Mtb inh: inhibitors of M. tuberculosis fructose-bisphosphate aldolase; 360,000 compounds, 2.3% hits; purified M. tuberculosis FBA, fluorescence read-out; AID 588726; P9WQA3; inhibition, % at 1 µM; in the data active = inhibition above about 27%;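 also: 0% = vehicle and 100% = reference inhibitor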
# Mtb FBA inh conf: Mtb FBA inhibition, confirmed | shares compounds with FBA Mtb inh | purified M. tuberculosis FBA, fluorescence read-out | inhibition, % at 1 µM | 5,600 compounds, 78% hits | AID 651616; in the data active = inhibition above about 27%;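 also: 0% = vehicle wells and 100% = reference inhibitor wells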
# GDH-TPI counter-2: counter-screen for M. tuberculosis FBA inhibitors: GDH-TPI coupled enzyme inhibition; shares compounds with FBA Mtb inh; GDH-TPI coupled enzyme counterscreen, fluorescence; inhibition, % at 1 µM; 5,600 compounds, 81% hits; in the data active = inhibition above about 10%
# GDH-TPI dose: inhibits GDH-TPI coupling enzymes in dose response; shares compounds with FBA Mtb inh; GDH-TPI coupled enzyme assay, fluorescence, artifact counterscreen; IC50, µM; 170 compounds, 79% hits; AID 652145; call rule not given here
# * hit, by the source's call; · = no result shown; + = active, no number. Compounds with a hit are over-represented: about 4.2% of the library has one in this group of screens. Rule as the data show it, unless noted: active = inhibition above about 30%; inactive = the rest.
SMILES,RecA intein inh,CCHFV vOTU inh,Mtb betalactam,GDH-TPI counter-1,FBA Mtb inh,Mtb FBA inh conf,GDH-TPI counter-2,others
COc1ccc(-c2oc3ccc(N4CCOCC4)cc3c2C#Cc2ccc(N)cc2)cc1,-2,-2,95,10,44*,49*,48*,
C=CCSc1nnc(-c2nnc(SCC=C)n2-c2ccccc2)n1-c1ccccc1,-1,2,2,-2,0,·,·,
CCCCCOC(=O)c1ccc(OC(=O)c2cncc(Br)c2)cc1,16,5,98,4,-2,·,·,
CCN(CC)S(=O)(=O)c1ccc(N2C(=O)CC2(/C=C/c2ccccc2)C(=O)NC2CCCC2)cc1 (stereo unspecified),-4,7,-2,0,1,·,·,
O=C(N[C@H](C(=O)N1CCC[C@H]1C(=O)NC1CCCC1)c1ccccc1)C1CC1,·,-11,·,·,·,·,·,
O=[N+]([O-])c1c(NCCCO)cc(N2CCCCCC2)c2nonc12,8,22,3,15,-8,·,·,
O=C(COC(=O)c1ccccc1O)Nc1cccc(S(=O)(=O)NC2=NCCCCC2)c1,2,-9,-9,0,-3,·,·,
CCOC(=O)N1CCC(NC(=O)c2ccc3c(c2)N(Cc2ccc(F)cc2)CCS3)CC1,1,-38,-1,5,71*,182*,151*,
O=C(COc1ccc2ccc(=O)oc2c1)OCc1ccccc1,1,-7,78,7,11,·,·,
Cc1ccc(S(=O)(=O)c2cc3c(=O)n4ccccc4nc3n(Cc3ccco3)c2=N)cc1,-314,-56,-12,35*,87*,+,+,
CNS(=O)(=O)/C=C/c1ccccc1CCNC(=O)OC(C)(C)C,·,28,·,·,·,·,·,
Cc1ccccc1-c1nnc2n1N=C(c1ccc(O)c(O)c1)CS2,·,3,·,·,·,·,·,
Cc1cc(N/N=C/c2ccc(N(C)C)cc2)c2ccccc2n1,0,-17,2,31*,28*,+,167*,
CC1=C(C(=O)N(C(C)C)C(C)C)CC(CC(=O)NC2CC2)C(=O)N1Cc1ccc(C(C)(C)C)cc1 (stereo unspecified),·,27,·,·,·,·,·,
Cc1ccccc1C1N=C2Oc3ccccc3C=C2C(=O)N1 (stereo unspecified),·,-89,·,·,96*,70*,52*,
Cc1cc(C)cc(NC(=S)Nc2cccc3ccccc23)c1,4,-6,32,9,42*,147*,129*,
COc1ccc(N2C(=O)c3n[nH]c(C)c3C2c2cccc(C(F)(F)F)c2)cc1 (stereo unspecified),·,23,·,·,·,·,·,
Nc1nc(N2CCOCC2)nc2ccccc12,-1,-41,-3,23,75*,-5,-7,
CCN1CCN(CCCNC(=O)c2cc3c(s2)-c2ccccc2OC3)CC1,-19,-392,2,30,·,·,·,
COCCNc1oc(-c2ccc(F)cc2)nc1C#N,1,-34,-10,9,107*,8,-1,
COCCCNC(=O)Cc1c(C)c2c(cc(C)c3c(C(C)(C)C)coc32)oc1=O,7,-27,86,7,36*,62*,54*,
CCOC(=O)C1=C(C)NC(=O)NC1c1cn(-c2ccccc2)nc1-c1cccs1 (stereo unspecified),5,-12,6,-9,3,·,·,
CCOC(=O)CSC1=Nc2ccccc2C2=NC(CC(=O)NCc3ccccc3)C(=O)N12 (stereo unspecified),-4,-26,4,8,29*,103*,102*,
O=S1(=O)C=CCN1Cc1cn(Cc2cccc(C(F)(F)F)c2)nn1,·,-3,·,·,·,·,·,
CCS(=O)(=O)c1ccc2c(c1)N(S(C)(=O)=O)CC(C(=O)NN)O2 (stereo unspecified),0,5,-8,2,0,·,·,
SMILES,RecA intein inh,CCHFV vOTU inh,Mtb betalactam,GDH-TPI counter-1,FBA Mtb inh,Mtb FBA inh conf,GDH-TPI counter-2,others
COC(=O)[C@]12C[C@H](CC(=O)NCc3ccc(OC)c(OC)c3)C(=O)N(CCc3ccc(OC)c(OC)c3)C1=C[C@H](C(C)C)O[C@@H]2C1CC1,·,10,·,·,·,·,·,
CN(C)CCCOc1ccc(-c2cccc3nncn23)cn1,·,-18,·,10,43*,146*,120*,
COc1ccc(-c2cnc3c(c2)CCC3(C#N)C#N)cc1,13,3,80,7,58*,50*,33*,
COc1ccc(OC)c(S(=O)(=O)N(CC(=O)NC2CCC(C)CC2)c2cc(C)cc(C)c2)c1 (stereo unspecified),·,-3,·,·,·,·,·,
CCN1CCCC1Cn1cnc2c([nH]c3ccc(OC)cc32)c1=O (stereo unspecified),-1,-46,-10,-1,57*,157*,125*,
Cc1cc(C)cc(C(=O)O/N=C(\N)c2ccc(Br)cc2)c1,-1,-5,5,-4,0,·,·,
CC(COc1ccc([N+](=O)[O-])cc1Cl)CN1CCC(C(O)(c2ccccc2)c2ccccc2)CC1 (stereo unspecified),·,2,·,·,·,·,·,
COc1ccc(CNC(=O)C2(C)Cc3c(-c4ccc5c(c4)OCO5)ccnc3O2)cc1OC (stereo unspecified),·,15,·,4,33*,114*,84*,
COCCNC(=O)CCc1c(C)nc2c(c(C)nn2-c2ccc(C)cc2)c1C,1,4,-1,3,55*,63*,49*,
Cc1cc(N2CCOCC2)nc2ccccc12,0,-3,-8,15,26,·,·,
O=C(CCc1ccccc1)N[C@H]1[C@@H](OC(=O)c2ccco2)CCC[C@@]12C(=O)N(Cc1ccccc1)c1ccccc12,·,17,·,·,·,·,·,
Cc1cc(O)c(-c2cc(O)c(C)cc2O)cc1O,30,-11,-8,-6,37*,104*,82*,
COc1cccc(-c2ccc(CC[C@H]3O[C@H]4CC[C@@H](CO)O[C@H]4C[C@H]3NS(C)(=O)=O)cc2)c1,·,-3,·,·,·,·,·,
CCN1c2ccccc2-c2nc3ccccc3n2C1c1ccccn1 (stereo unspecified),-102,-114,45,6,51*,+,+,
Cn1nc(-c2ccc(Cl)cc2)c2cc(C(=O)NCCN3CCOCC3)sc21,-8,1,14,1,34*,41*,26*,
CCN(CC)c1ccc(/C=N/NC(=S)NCc2ccccc2)c(O)c1,-6,0,0,24,7,·,·,
CC(=O)N1CCC2(CC1)CC(=O)c1cc(OCC(=O)N3CCN(C)CC3)ccc1O2,-10,-106,-6,16,59*,56*,47*,
Cc1cc(=O)oc2cc(OCC(=O)N3CCCC(C)C3)ccc12 (stereo unspecified),-2,-6,-11,11,24,·,·,
C=CCn1c(CCC(=O)O)ccc1-c1ccc(OC)cc1,-5,-17,6,2,4,·,·,
C=CCC12C=C(OC)C(=O)C(C1=O)C(c1ccc(OC)cc1)C2C (stereo unspecified),·,1,·,·,·,·,·,
COc1cccc(O[C@H]2C=C[C@@H](c3ccccc3)O[C@@H]2CO)c1,·,2,·,·,·,·,·,
COc1ccc(C)cc1NC(=O)CCC(=O)Nc1ccc2nc(N3CCN(C)CC3)cc(C)c2c1,-2,·,8,·,·,·,·,
C=CCNc1nc(Nc2ccc(-c3nc4ccccc4o3)cc2)nc(N2CCOCC2)n1,-2,-73,7,35*,97*,19,-4,GDH-TPI dose=0.49*
CCCCn1c(N)c(N(CC(C)C)C(=O)CSc2n[nH]c(-c3ccc(C)cc3)n2)c(=O)[nH]c1=O,2,20,0,14,67*,70*,44*,
Cc1ccc(-c2nc3cc(NC(=O)C(C)C)ccc3o2)cc1C,-4,-6,-16,18,45*,50*,35*,
